According to ChEMBL document CHEMBL5606458, “ASAP - ZIKV NS2B-NS3 protease fluorescence single point” (2024):
In all, about 2,700 compounds went through this assay and about 160 (5.9%) showed an effect of 50% or more. Many of the other results were omitted from the sample, so strong results are more common in it than they were.

Target: Nonstructural protein 3 (Zika virus) (UniProt A0A024AXB9)
[1] = PRVABC59, Concentration 15.0 uM, Number of replicates 1.0
[2] = PRVABC59, Concentration 50.0 uM, Number of replicates 1.0

Nonstructural protein 3 (Zika virus), sequence (A0A024AXB9 as listed by the source): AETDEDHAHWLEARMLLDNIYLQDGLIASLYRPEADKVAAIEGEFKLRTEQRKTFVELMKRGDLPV

## c1cnc2c(C3CCN(Cc4ccc5[nH]cnc5c4)CC3)c[nH]c2c1
PRVABC59, Concentration 49.5 uM, Number of replicates 2.0, Standard deviation 2.816135776094685 %
  inhibition: 1.64%
PRVABC59, Concentration 99.01 uM, Number of replicates 2.0, Standard deviation 1.9941147484327908 %
  inhibition: 7.38%
PRVABC59, Concentration 198.0 uM, Number of replicates 2.0, Standard deviation 0.19707731493778816 %
  inhibition: 19.3%

## CC(C)(C)c1ccc(S(=O)(=O)N2CCN(C(=O)c3cc(Cl)ccc3NS(=O)(=O)c3ccc(Oc4ccccc4Cl)cc3)CC2)cc1
[1]
  inhibition: 14.3%

## COc1ccc(S(=O)(=O)N2CCC(C(=O)Nc3nc4ccccc4s3)CC2)cc1
PRVABC59, Concentration 49.5 uM, Number of replicates 2.0, Standard deviation 3.281212488466362 %
  inhibition: 4.02%
PRVABC59, Concentration 99.01 uM, Number of replicates 2.0, Standard deviation 0.8753020409515783 %
  inhibition: 5.17%
PRVABC59, Concentration 198.0 uM, Number of replicates 2.0, Standard deviation 6.6794445217114635 %
  inhibition: 7.79%

## COc1ccc(S(=O)(=O)Nc2ccc(C(=O)O)cc2)cc1
PRVABC59, Concentration 49.5 uM, Number of replicates 2.0, Standard deviation 1.0137935505852833 %
  inhibition: 2.03%
PRVABC59, Concentration 99.01 uM, Number of replicates 2.0, Standard deviation 1.063246976754026 %
  inhibition: 4.7%
PRVABC59, Concentration 198.0 uM, Number of replicates 2.0, Standard deviation 1.989546367228998 %
  inhibition: 3.61%

## COc1ccc(S(=O)(=O)n2nc(OC(=O)c3ccccc3)cc2N)cc1
PRVABC59, Concentration 49.5 uM, Number of replicates 2.0, Standard deviation 0.018531126353269887 %
  inhibition: 99.1%
PRVABC59, Concentration 99.01 uM, Number of replicates 2.0, Standard deviation 0.03874003445206144 %
  inhibition: 99.1%
PRVABC59, Concentration 198.0 uM, Number of replicates 2.0, Standard deviation 0.035373681367799316 %
  inhibition: 99%

## CN(Cc1cccc(F)c1F)C(=O)c1cc(Cl)ccc1NS(=O)(=O)c1ccc(Oc2ccccc2Cl)cc1
[1]
  inhibition: 31.2%

## CC(C)CCN(CCC(C)C)C(=O)c1cc(Cl)ccc1NS(=O)(=O)c1ccc(Oc2ccccc2Cl)cc1
[1]
  inhibition: 18.8%

## CS(=O)(=O)c1ccc(O)c(NC(=O)c2cc(Cl)ccc2NS(=O)(=O)c2ccc(Oc3ccccc3Cl)cc2)c1
[1]
  inhibition: 32.3%

## COc1nscc1-c1ccccc1C(=O)Nc1cnn(C)c1
PRVABC59, Concentration 49.5 uM, Number of replicates 2.0, Standard deviation 2.0613155081961194 %
  inhibition: -1.46%
PRVABC59, Concentration 99.01 uM, Number of replicates 2.0, Standard deviation 1.0972097923679232 %
  inhibition: 1.42%
PRVABC59, Concentration 198.0 uM, Number of replicates 2.0, Standard deviation 0.19246139208887503 %
  inhibition: 3.36%

## O=C(Cn1sc2ccccc2c1=O)Nc1cccc(OCc2cn(CC(=O)Nc3ccccc3Oc3ccccc3)nn2)c1
PRVABC59, Concentration 49.5 uM, Number of replicates 2.0, Standard deviation 0.019067908615904634 %
  inhibition: 53.7%
PRVABC59, Concentration 99.01 uM, Number of replicates 2.0, Standard deviation 0.0558469345004512 %
  inhibition: 58.2%
PRVABC59, Concentration 198.0 uM, Number of replicates 2.0, Standard deviation 0.30102425600760013 %
  inhibition: 69.5%

## O=C(Nc1ccc(-n2ccnc2)cc1)c1cc(Cl)ccc1NS(=O)(=O)c1ccc(Oc2ccccc2Cl)cc1
[1]
  inhibition: 63.6%

## Cc1nccn1-c1ccc(NC(=O)c2cc(Cl)ccc2NS(=O)(=O)c2ccc(Oc3ccccc3Cl)cc2)cc1
[1]
  inhibition: 43.8%

## O=C(Nc1ccc(-n2cccn2)cc1)c1cc(Cl)ccc1NS(=O)(=O)c1ccc(Oc2ccccc2Cl)cc1
[1]
  inhibition: 71.5%

## CCN(CC)S(=O)(=O)c1ccc(NC(=O)c2cc(Cl)ccc2NS(=O)(=O)c2ccc(Oc3ccccc3Cl)cc2)cc1
[1]
  inhibition: 27.6%

## O=C(NCc1cccc(-n2cccn2)c1)c1cc(Cl)ccc1NS(=O)(=O)c1ccc(Oc2ccccc2Cl)cc1
[1]
  inhibition: 33.4%

## CCN1CCN(c2ccc(NC(=O)c3cc(Cl)ccc3NS(=O)(=O)c3ccc(Oc4ccccc4Cl)cc3)cc2)CC1
[1]
  inhibition: 17.1%

## COc1ccc([C@@H](C)NC(=O)C2CCN(c3ccc(C=O)cc3)CC2)cc1OC
PRVABC59, Concentration 10.0 uM, Number of replicates 1.0
  inhibition: 22.9%

## O=C(N[C@H](c1ccccc1)C(F)(F)F)c1cc(Cl)ccc1NS(=O)(=O)c1ccc(Oc2ccccc2Cl)cc1
[1]
  inhibition: 60.6%

## CC(C)(C)[C@H](NC(=O)c1cc(Cl)ccc1NS(=O)(=O)c1ccc(Oc2ccccc2Cl)cc1)c1ccccc1
[1]
  inhibition: 57.8%

## C[C@@H](CC(C)(C)c1ccccc1)NC(=O)c1cc(Cl)ccc1NS(=O)(=O)c1ccc(Oc2ccccc2Cl)cc1
[1]
  inhibition: 18.2%

## C[C@H](NC(=O)c1cc(Cl)ccc1NS(=O)(=O)c1ccc(Oc2ccccc2Cl)cc1)c1cccc(C(F)(F)F)c1
[1]
  inhibition: 39.3%

## O=C(N[C@H](c1ccccc1)[C@@H](O)c1ccccc1)c1cc(Cl)ccc1NS(=O)(=O)c1ccc(Oc2ccccc2Cl)cc1
[1]
  inhibition: 45.7%

## C[C@H](NC(=O)c1cc(Cl)ccc1NS(=O)(=O)c1ccc(Oc2ccccc2Cl)cc1)c1ccccc1C(F)(F)F
[1]
  inhibition: 42.7%

## Cc1cnccc1NC(=O)c1cccc(-n2cnnn2)c1
PRVABC59, Concentration 49.5 uM, Number of replicates 2.0, Standard deviation 4.148081450793093 %
  inhibition: -4.56%
PRVABC59, Concentration 99.01 uM, Number of replicates 2.0, Standard deviation 2.8220872377424997 %
  inhibition: -2.1%
PRVABC59, Concentration 198.0 uM, Number of replicates 2.0, Standard deviation 5.644174285824181 %
  inhibition: -3.31%

## O=Cc1ccc(N2CCC(C(=O)Nc3ccc(F)cc3Br)CC2)cc1
[2]
  inhibition: 20.8%

## CCN(CCOc1ccccc1C)C(=O)C1CCN(c2ccc(C=O)cc2)CC1
[2]
  inhibition: 25.1%

## O=C(c1cc(Cl)ccc1NS(=O)(=O)c1ccc(Oc2ccccc2Cl)cc1)N1CCCN(c2ccc(C(F)(F)F)cn2)CC1
[1]
  inhibition: 30%

## CCN1CCOC[C@H]1C(=O)Nc1cc(Cl)cc(C(=O)NC(C)(C)CO)c1
PRVABC59, Concentration 49.5 uM, Number of replicates 2.0, Standard deviation 1.425535849610213 %
  inhibition: -1.8%
PRVABC59, Concentration 99.01 uM, Number of replicates 2.0, Standard deviation 1.345541763339264 %
  inhibition: -2.76%
PRVABC59, Concentration 198.0 uM, Number of replicates 2.0, Standard deviation 3.0049064318797343 %
  inhibition: -3.73%
